Assay [1] in a line: NCI Yeast Anticancer Drug Screen. Data for the rad50 strain (AID 155).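 Further: 0% = growth of vehicle-only cultures of the same strain.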 As to conditions: S. cerevisiae rad50 strain growth inhibition, active compounds read high. The essentials:
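Compounds were tested on a yeast strain with an engineered DNA damage repair alteration; the reported value is growth inhibition normalised to vehicle treatment.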

The nature of assay [2]: NCI Yeast Anticancer Drug Screen. Data for the mec2-1 strain (AID 157). The following applies: S. cerevisiae mec2-1 strain, active compounds read high. The essentials:
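Strain: mec2-1 (DNA repair/cell cycle alteration). Compound exposure, then growth measured; inhibition expressed relative to vehicle.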

The nature of assay [3]: NCI Yeast Anticancer Drug Screen. Data for the sgs1 mgt1 strain (AID 161).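 Further: 0% = growth of cultures given vehicle only.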 The following applies: S. cerevisiae sgs1 mgt1 strain, active compounds read high. The essentials:
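Inhibition of yeast growth, normalised to vehicle-treated controls, is reported for a strain bearing genetic alterations in DNA damage repair.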

Assay [4] is described as follows: NCI Yeast Anticancer Drug Screen. Data for the cln2 rad14 strain (AID 165).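 Further: 0% = growth equal to vehicle treated cultures.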 As to conditions: S. cerevisiae cln2 rad14 strain, active compounds read high. The essentials:
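Compounds are applied to the cln2 rad14 yeast strain, and growth is then compared with that of vehicle-treated cultures to give inhibition.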

The nature of assay [5]: NCI Yeast Anticancer Drug Screen. Data for the bub3 strain (AID 167). As to conditions: S. cerevisiae bub3 mutant strain, active compounds read high. Put shortly:
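Growth of a checkpoint-deficient yeast mutant is measured after compound exposure. Values represent inhibition relative to vehicle.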

A short description of assay [6]: NCI Yeast Anticancer Drug Screen. Data for the mlh1 rad18 strain (AID 175). As to conditions: S. cerevisiae mlh1 rad18 strain growth inhibition, active compounds read high. Put shortly:
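Read-out is yeast growth inhibition, calculated against vehicle-only controls. The compound was applied to a strain engineered with DNA damage repair alterations.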

[7] abbreviates: at 5.0 µM (retest, dose inferred, filed as 0.5).
[8] abbreviates: at 50.0 µM (retest, dose inferred, filed as 5.0).

The values that follow come from PubChem BioAssay (NCI).

The panel holds about 79,000 compounds, 15% with a hit somewhere; the sample as a whole holds those more often. Unmarked numbers belong to inactive results. Activity calls are given as the source filed them. No stated cut-off is given here; in the data, active means growth inhibition above about 70%; inactive means the rest.

For `CCOc1nc(N)nc(C)c1N=Nc1ccc(Br)cc1`, the growth inhibition in assay [1] (setting [7]) is 9%; in assay [1] (setting [8]), 90% (active); in assay [1] (at 50.0 µM), 70.2% (active); in assay [2] (setting [7]) it was 0%; in assay [2] (setting [8]), 32%; in assay [2] (at 50.0 µM), 2.6%. The growth inhibition in assay [3] (setting [7]) was 4%; in assay [3] (setting [8]) it was 72% (active); in assay [3] (at 50.0 µM), 22.2%; in assay [4] (setting [7]), 4%; in assay [4] (setting [8]) it was 30%; in assay [4] (at 50.0 µM), -9.65%. Further, the growth inhibition is 4% in assay [5] (setting [7]); 88% (active) in assay [5] (setting [8]); 75.9% (active) in assay [5] (at 50.0 µM); 17% in assay [6] (setting [7]); 98% (active) in assay [6] (setting [8]); 35.1% in assay [6] (at 50.0 µM).
For the compound `Nc1ncnc2c1c(-c1ccccc1)cn2-c1ccc(Br)cc1`, the growth inhibition was 23% in assay [1] (setting [7]); 38% in assay [1] (setting [8]); 43.1% in assay [1] (at 50.0 µM); 16% in assay [2] (setting [7]); 43% in assay [2] (setting [8]); 21.7% in assay [2] (at 50.0 µM). Moreover, the growth inhibition in assay [3] (setting [7]) is 47%; in assay [3] (setting [8]) it was 80% (active); in assay [3] (at 50.0 µM), 94% (active); in assay [4] (setting [7]), 13%; in assay [4] (setting [8]) it was 44%; in assay [4] (at 50.0 µM) it was 28.1%. Moreover, the growth inhibition in assay [5] (setting [7]) was 3%; in assay [5] (setting [8]) it was 37%; in assay [5] (at 50.0 µM), -1.8%; in assay [6] (setting [7]), 14%; in assay [6] (setting [8]) it was 58%; in assay [6] (at 50.0 µM) it was 58.9%.
In the case of `NN(Cc1ccccc1)c1ccccc1`, the growth inhibition in assay [1] (setting [7]) was 50%; in assay [1] (setting [8]), 83% (active); in assay [1] (at 50.0 µM), 89.3% (active); in assay [2] (setting [7]) it was 47%; in assay [2] (setting [8]) it was 87% (active); in assay [2] (at 50.0 µM) it was 91.7% (active). The growth inhibition in assay [3] (setting [7]) was 20%; in assay [3] (setting [8]) it was 100% (active); in assay [3] (at 50.0 µM) it was 91.8% (active); in assay [4] (setting [7]) it was 43%; in assay [4] (setting [8]), 99% (active); in assay [4] (at 50.0 µM), 90% (active). The growth inhibition was 40% in assay [5] (setting [7]); 99% (active) in assay [5] (setting [8]); 90.5% (active) in assay [5] (at 50.0 µM); 27% in assay [6] (setting [7]); 77% (active) in assay [6] (setting [8]); 88.6% (active) in assay [6] (at 50.0 µM).
Take `CCCCN(CCCC)CC(O)c1cccc2c(Cl)cccc12` (stereo not given): the growth inhibition was 15% in assay [1] (setting [7]); 54% in assay [1] (setting [8]); 86.5% (active) in assay [1] (at 50.0 µM); 8% in assay [2] (setting [7]); 75% (active) in assay [2] (setting [8]); 71.7% (active) in assay [2] (at 50.0 µM). The growth inhibition was 13% in assay [3] (setting [7]); 93% (active) in assay [3] (setting [8]); 88.5% (active) in assay [3] (at 50.0 µM); 8% in assay [4] (setting [7]); 57% in assay [4] (setting [8]); 89.7% (active) in assay [4] (at 50.0 µM). For the same compound, the growth inhibition in assay [5] (setting [7]) was 13%; in assay [5] (setting [8]), 82% (active); in assay [5] (at 50.0 µM) it was 94.8% (active); in assay [6] (setting [7]), 24%; in assay [6] (setting [8]), 88% (active); in assay [6] (at 50.0 µM), 70.5% (active).
`CCOCCNc1ncnc2c1cnn2C`: the growth inhibition in assay [1] (setting [7]) was 2%; in assay [1] (setting [8]), -5%; in assay [1] (at 50.0 µM), -1.1%; in assay [2] (setting [7]), -4%; in assay [2] (setting [8]), -3%; in assay [2] (at 50.0 µM), -18.4%. The growth inhibition in assay [3] (setting [7]) was -16%; in assay [3] (setting [8]), -6%; in assay [3] (at 50.0 µM) it was 13.1%; in assay [4] (setting [7]), -5%; in assay [4] (setting [8]), -1%; in assay [4] (at 50.0 µM), -0.35%. Also, the growth inhibition was 0% in assay [5] (setting [7]); 2% in assay [5] (setting [8]); 8% in assay [5] (at 50.0 µM); 3% in assay [6] (setting [7]); -1% in assay [6] (setting [8]); 39% in assay [6] (at 50.0 µM).
Take `CSC(=S)/C(=C/Nc1ncccn1)c1ccccc1`: the growth inhibition in assay [1] (setting [7]) is 5%; in assay [1] (setting [8]) it was 97% (active); in assay [1] (at 50.0 µM), 94.8% (active); in assay [2] (setting [7]) it was 3%; in assay [2] (setting [8]), 99% (active); in assay [2] (at 50.0 µM), 93.5% (active). For the same compound, the growth inhibition in assay [3] (setting [7]) is -3%; in assay [3] (setting [8]), 94% (active); in assay [3] (at 50.0 µM), 79% (active); in assay [4] (setting [7]) it was 1%; in assay [4] (setting [8]) it was 62%; in assay [4] (at 50.0 µM), 95% (active). The growth inhibition in assay [5] (setting [7]) was -3%; in assay [5] (setting [8]), 94% (active); in assay [5] (at 50.0 µM) it was 91.8% (active); in assay [6] (setting [7]), 7%; in assay [6] (setting [8]), 97% (active); in assay [6] (at 50.0 µM), 94.5% (active).
For `O=C(Nc1nnc(-c2ccccc2)s1)c1cc(=O)c2cc(Cl)ccc2o1`, the growth inhibition is -3% in assay [1] (setting [7]); 45% in assay [1] (setting [8]); 99.3% (active) in assay [1] (at 50.0 µM); 0% in assay [2] (setting [7]); 58% in assay [2] (setting [8]); 99.7% (active) in assay [2] (at 50.0 µM). Moreover, the growth inhibition in assay [3] (setting [7]) is -3%; in assay [3] (setting [8]) it was 78% (active); in assay [3] (at 50.0 µM), 99.5% (active); in assay [4] (setting [7]), 6%; in assay [4] (setting [8]), 62%; in assay [4] (at 50.0 µM) it was 98.8% (active). Moreover, the growth inhibition in assay [5] (setting [7]) is 4%; in assay [5] (setting [8]), 77% (active); in assay [5] (at 50.0 µM), 99.4% (active); in assay [6] (setting [7]) it was 2%; in assay [6] (setting [8]) it was 71% (active); in assay [6] (at 50.0 µM) it was 98.9% (active).
As to `COc1cccc(/C=C2\CCCc3ccccc3C2=O)c1`, the growth inhibition in assay [1] (setting [7]) was 1%; in assay [1] (setting [8]) it was 20%; in assay [1] (at 50.0 µM) it was 52.4%; in assay [2] (setting [7]) it was 7%; in assay [2] (setting [8]), 45%; in assay [2] (at 50.0 µM), 22.3%. Moreover, the growth inhibition in assay [3] (setting [7]) was 14%; in assay [3] (setting [8]) it was 67%; in assay [3] (at 50.0 µM) it was 80.3% (active); in assay [4] (setting [7]), -7%; in assay [4] (setting [8]) it was 6%; in assay [4] (at 50.0 µM), 26.6%. The growth inhibition in assay [5] (setting [7]) was 72% (active); in assay [5] (setting [8]), 87% (active); in assay [5] (at 50.0 µM), 74.4% (active); in assay [6] (setting [7]) it was 10%; in assay [6] (setting [8]) it was 60%; in assay [6] (at 50.0 µM) it was 63.6%.
As to `COc1ccccc1C1(c2ccccc2OC)OC(=O)c2ccccc21`, the growth inhibition in assay [1] (setting [7]) is 3%; in assay [1] (setting [8]), 14%; in assay [1] (at 50.0 µM) it was 77.8% (active); in assay [2] (setting [7]), -1%; in assay [2] (setting [8]) it was 12%; in assay [2] (at 50.0 µM), 60.6%. Also, the growth inhibition in assay [3] (setting [7]) was 3%; in assay [3] (setting [8]) it was -18%; in assay [3] (at 50.0 µM) it was 80.3% (active); in assay [4] (setting [7]), 1%; in assay [4] (setting [8]) it was 22%; in assay [4] (at 50.0 µM) it was 69%. Further, the growth inhibition is -2% in assay [5] (setting [7]); 17% in assay [5] (setting [8]); 77.3% (active) in assay [5] (at 50.0 µM); -6% in assay [6] (setting [7]); 33% in assay [6] (setting [8]); 76% (active) in assay [6] (at 50.0 µM).
`CC(=O)OC1CCCCCCCCCCC12OCCO2` (stereo not given): the growth inhibition in assay [1] (setting [7]) is 23%; in assay [1] (setting [8]), 96% (active); in assay [1] (at 50.0 µM) it was 30%; in assay [2] (setting [7]), 5%; in assay [2] (setting [8]), 98% (active); in assay [2] (at 50.0 µM), 63%. Also, the growth inhibition was 20% in assay [3] (setting [7]); 99% (active) in assay [3] (setting [8]); 73.5% (active) in assay [3] (at 50.0 µM); 1% in assay [4] (setting [7]); 96% (active) in assay [4] (setting [8]); 63.6% in assay [4] (at 50.0 µM). Moreover, the growth inhibition in assay [5] (setting [7]) was 1%; in assay [5] (setting [8]) it was 96% (active); in assay [5] (at 50.0 µM), 83% (active); in assay [6] (setting [7]), 10%; in assay [6] (setting [8]), 96% (active); in assay [6] (at 50.0 µM), 92% (active).
